Reference: PubChem BioAssay (EPA / NIEHS)
The source made the active and inactive calls. The calls were made as follows: active = hit-call score of the fitted dose curve at least 0.9, where 1 is the maximum; inactive = score below 0.9.

These compounds were tested against Transcriptional activator Myb (Homo sapiens) (UniProt P10242) (assay: ATG_Myb_CIS: Attagene CIS-FACTORIAL HepG2 Assay for human Myeloblastosis (Myb) Proto-Oncogene Transcription Factor (AID 2282986)). Conditions: HepG2 Attagene CIS-FACTORIAL Myb reporter transcription; actives raise or lower the signal.
Transcriptional activator Myb (Homo sapiens), sequence (P10242 whole entry, looked up): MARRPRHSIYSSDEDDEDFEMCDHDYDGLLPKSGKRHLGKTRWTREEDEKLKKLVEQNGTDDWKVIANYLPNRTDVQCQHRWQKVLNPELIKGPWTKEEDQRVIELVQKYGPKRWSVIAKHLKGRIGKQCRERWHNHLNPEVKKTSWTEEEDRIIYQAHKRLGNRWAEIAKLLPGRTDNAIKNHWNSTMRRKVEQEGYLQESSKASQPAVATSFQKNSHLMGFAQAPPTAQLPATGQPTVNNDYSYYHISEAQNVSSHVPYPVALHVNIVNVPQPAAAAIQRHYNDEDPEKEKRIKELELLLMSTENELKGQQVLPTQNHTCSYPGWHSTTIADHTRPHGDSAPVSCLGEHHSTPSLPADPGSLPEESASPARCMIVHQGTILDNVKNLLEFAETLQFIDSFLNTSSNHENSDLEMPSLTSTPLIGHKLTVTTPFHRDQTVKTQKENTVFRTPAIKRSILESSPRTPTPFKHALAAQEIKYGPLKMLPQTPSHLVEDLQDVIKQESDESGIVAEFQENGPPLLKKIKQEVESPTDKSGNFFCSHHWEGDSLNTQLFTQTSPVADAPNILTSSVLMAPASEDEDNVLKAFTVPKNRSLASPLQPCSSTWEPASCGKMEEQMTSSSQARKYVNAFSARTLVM
Method: ATG_CIS is a cell-based, multiplexed-readout assay that uses HepG2, a human liver cell line, with measurements taken at 24 hours after chemical dosing in a 24-well plate.ATG_Myb_CIS is one of 52 assay component(s) measured or calculated from the ATG_CIS assay. It is designed to make measurements of mRNA induction, a form of inducible reporter, as detected with fluorescence intensity signals by Reverse transcription polymerase chain reaction (RT-PCR) and Capillary electrophoresis technology.Data from the assay component ATG_Myb_CIS was analyzed into 1 assay endpoint. This assay endpoint, ATG_Myb_CIS, was analyzed with bidirectional fitting relative to DMSO as the negative control and baseline of activity. Using a type of inducible reporter, measures of mRNA for gain or loss-of-signal activity can be used to understand the reporter gene at the transcription factor-level as they relate to the gene MYB. Furthermore, this assay endpoint can be referred to as a primary readout, because this assay has produced multiple assay endpoints where this one serves a reporter gene function. To generalize the intended target to other relatable targets, this assay endpoint is annotated to the dna binding intended target family, where the subfamily is MYB proteins.
Human liver HepG2 cells are transiently transfected with multiple reporter transcription units (MRTUs) in 6-well plates using FuGene 6 reagent (Roche; 3 ml FuGene/1 mg DNA). The MRTU constructs are regulated by a cis-regulating element (promoter). […] A major difference between the CIS and TRANS system is that in CIS activities of endogenous TFs are measured, whereas the TRANS assay evaluates changes in activities of exogenous, chimeric NR-Gal4 proteins. […] At the end of 24 hour incubation, total RNA was isolated using TriZol reagent (Invitrogen). The isolated RNA is then reverse-transcribed using oligo(dT) primer and Mo-MLV reverse transcriptase (Invitrogen) with DNAse I (Ambion) treatment for 30 min. The one-tenth of the produced cDNA was amplified by PCR using Taq DNA polymerase (Invitrogen) and two reporter sequence-specific primers. The PCR products were fluorescently labeled by primer extension with 6-arboxyfluorescein (6-FAM) 5'-labeled reporter sequence-specific primer (2 min at 95 C, 20 s at 68 C and 10 min at 72 C) and these products were digested with 5U of HpaI (New England Biolabs) for 2h at 37 C. The fragments were purified using Qiaquick PCR columns (Qiagen), analyzed on an ABI 3130xL genetic analyzer (Applied Biosystems) with peak positions identified by using a set of X-rhodamine (ROX)-labeled MapMarker1000 molecular weight standards (BioVentures). The raw capillary electrophoresis data was processed using Attagraph software (Attagene).
`CCOC(=O)C=Cc1ccccc1` was tested, and the outcome was “inactive”.
In the case of `C=COCC1CCC(COC=C)CC1` (stereo not given), the outcome is reported as “inactive”.
For `O=C(C=Cc1ccccc1)OCCCc1ccccc1`, the outcome was “inactive”.
With `C=CC(O)CCCCC` (stereo not given) the outcome was “inactive”.
With `CC(=O)c1cccnc1` the outcome was “inactive”.
In the case of `Nc1cc([N+](=O)[O-])ccc1C(=O)O`, the outcome is reported as “inactive”.
For `N#CCCNCCC#N`, the outcome was “inactive”.
In the case of `NC(=O)c1c(Cl)cccc1Cl`, the outcome is reported as “inactive”.
For `CCCCCCCC(=O)N(C)C`, the outcome was “inactive”.
In the case of `O=C(O)c1ccccc1O`, the outcome is reported as “inactive”.
`CC(C)(CO)CO` was tested, and the outcome was “inactive”.
For `CCCCCCCCCCCCS`, the outcome was “inactive”.
For `CC(O)CNCC(C)O` (stereo not given), the outcome was “inactive”.
For `C=C(C)C(=O)OCCOCCOC(=O)C(=C)C`, the outcome was “inactive”.
For `CC(=O)OCC=C(C)CCC=C(C)CCC=C(C)C`, the outcome was “inactive”.
In the case of `O=C1CCCCCCCCCCCC(=O)OCCO1`, the outcome is reported as “inactive”.
For `CCCCCCCCCO`, the outcome was “inactive”.
In the case of `CCCCCC1C(=O)CCC1CC(=O)OC` (stereo not given), the outcome is reported as “inactive”.
With `C[N+](C)(C)CCO` the outcome was “inactive”.
`CC1=C(C=O)C(C)(C)CCC1` was tested, and the outcome was “inactive”.
`CCCCCCCCOS(=O)(=O)O` was tested, and the outcome was “inactive”.
In the case of `CN(C)c1ccc(C=O)cc1`, the outcome is reported as “inactive”.
With `CCCCCCCCCCOC(=O)c1ccccc1C(=O)OCCCCCCCC` the outcome was “inactive”.
For `NS(=O)(=O)c1cc(C(=O)O)c(NCc2ccco2)cc1Cl`, the outcome was “inactive”.
`CC(=O)Nc1cc(S(=O)(=O)O)cc2cc(S(=O)(=O)O)c(N=Nc3ccccc3)c(O)c12` was tested, and the outcome was “inactive”.
`Nc1ccc(N)c([N+](=O)[O-])c1` was tested, and the outcome was “inactive”.
In the case of `CCC(CC)CO`, the outcome is reported as “inactive”.
`CCCO` was tested, and the outcome was “inactive”.
`NCCN1CCNCC1` was tested, and the outcome was “inactive”.
In the case of `S=c1[nH][nH]c(=S)s1`, the outcome is reported as “inactive”.
In the case of `CN(C)C`, the outcome is reported as “inactive”.
For `CC(C)=CC(=O)O`, the outcome was “inactive”.
With `CC1COC(=O)O1` (stereo not given) the outcome was “inactive”.
`CCCO[Si](OCCC)(OCCC)OCCC` was tested, and the outcome was “inactive”.
In the case of `CCn1cc(C(=O)O)c(=O)c2ccc(C)nc21`, the outcome is reported as “inactive”.
`CCCCCCCOC(C)=O` was tested, and the outcome was “inactive”.
In the case of `COc1ccc2[nH]cc(CCNC(C)=O)c2c1`, the outcome is reported as “inactive”.
For `CC1(C)[C@H](C=C(Cl)Cl)[C@H]1C(=O)OCc1cccc(Oc2ccccc2)c1`, the outcome was “inactive”.
For `Brc1cc(Br)cc(Br)c1`, the outcome was “inactive”.
For `CC(C)COC(=O)c1ccccc1`, the outcome was “inactive”.
